Assay results reported in PubChem BioAssay AID1159580 (chemical genetic matrix, 2015).
Where “and” joins values, the source holds several entries; their conditions need not be identical. Equal entries are not always repeated. Out of some 5,500 compounds screened, about 2,000 (36%) were called active. Another 18% or so got no clear call; they are omitted. Cut-off read from the data, not from the text of the source: active = normalized growth mostly below about 0.91 (no sharp cut-off); inconclusive = no clear call, values can overlap the other calls; inactive = mostly above about 0.92. This is one part of the list.

Test: chemical genetic growth profiling, strain panel (AID 1159580);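 note: tested at 20 µM; growth read once vehicle control cultures reached saturation at 30 °C; 1 = growth at the plate median or of vehicle wells; lower values mean less growth of the strain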
Settings: S. cerevisiae deletion strains, growth OD
[1] = locus YGR078C, strain PAC10, hits give low values
[2] = locus YGR229C, strain SMI1, hits give low values
[3] = locus YJR075W, strain HOC1, hits give low values
[4] = locus YMR263W, strain SAP30, hits give low values
[5] = locus YMR307W, strain GAS1, hits give low values
[6] = locus YAL040C, strain CLN3, hits give low values
[7] = locus YCL061C, strain MRC1 (second series), hits give low values
[8] = locus YDR363W, strain ESC2, hits give low values
[9] = locus YER002W, strain NOP16, hits give low values
[10] = locus YNL153C, strain GIM3, hits give low values
[11] = locus YNL175C, strain NOP13, hits give low values
[12] = locus YNL197C, strain WHI3, hits give low values
[13] = locus YNL224C, strain SQS1, hits give low values
[14] = locus YOR083W, strain WHI5 (second series), hits give low values

Measured: normalized growth

CN1C2C[C@H](OC(=O)[C@H](CO)c3ccccc3)C[C@H]1[C@@H](O)C2
inactive: locus YAL021C, strain ccr4, hits give low values 0.979 | locus YAL026C, strain drs2, hits give low values 1.04 | locus YAL030W, strain snc1, hits give low values 1.02 | locus YBL061C, strain skt5, hits give low values 1.03 | locus YBR009C, strain hhf1, hits give low values 1.01 | locus YBR021W, strain FUR4, hits give low values 0.995 | locus YBR023C, strain chs3, hits give low values 1.02 | locus YBR171W, strain sec66, hits give low values 1.01 | locus YBR229C, strain ROT2, hits give low values 1.01 | locus YBR231C, strain swc5, hits give low values 1.02 | locus YBR279W, strain paf1, hits give low values 1.02 | locus YCL011C, strain gbp2, hits give low values 1.01 | locus YCL016C, strain dcc1, hits give low values 0.998 | locus YCL029C, strain bik1, hits give low values 0.997 | locus YCL069W, strain vba3, hits give low values 1.01 | locus YCR088W, strain abp1, hits give low values 1.01 | locus YDL005C, strain med2, hits give low values 1.03 | locus YDL035C, strain GPR1, hits give low values 1.02 | locus YDL040C, strain nat1, hits give low values 1.02 | locus YDL074C, strain BRE1, hits give low values 1.01 | locus YDL101C, strain DUN1, hits give low values 1.01 | locus YDL134C, strain PPH21, hits give low values 1.01 | locus YDL185W, strain tfp1, hits give low values 0.992 | locus YDL192W, strain arf1, hits give low values 0.995 | locus YDR001C, strain nth1, hits give low values 1.02 | locus YDR069C, strain doa4, hits give low values 1.03 | locus YDR101C, strain arx1, hits give low values 1 | locus YDR137W, strain rgp1, hits give low values 1.03 | locus YDR159W, strain sac3, hits give low values 1.05 | locus YDR162C, strain NBP2, hits give low values 1.02 | locus YDR195W, strain ref2 1.01 | locus YDR297W, strain sur2, hits give low values 1.02 | locus YDR318W, strain mcm21, hits give low values 1 | locus YDR334W, strain swr1, hits give low values 1.01 | locus YDR335W, strain msn5, hits give low values 1.02 | locus YDR388W, hits give low values 1 | locus YDR392W, strain spt3, hits give low values 0.911 | locus YDR502C, strain sam2, hits give low values 1.01 | locus YEL003W, strain gim4, hits give low values 1.03 | locus YEL037C, strain rad23, hits give low values 1.01 | locus YEL061C, strain CIN8 (second series), hits give low values 1.02 | locus YEL061C, strain CIN8, hits give low values 1.01 | locus YER015W, strain faa2, hits give low values 1.01 | locus YER016W, strain bim1, hits give low values 1.03 | locus YER110C, hits give low values 1 | locus YER111C, strain swi4, hits give low values 1.02 | locus YER155C, strain BEM2 (second series), hits give low values 1.02 | locus YER155C, strain BEM2, hits give low values 1.01 | locus YER167W, strain BCK2, hits give low values 1 | locus YFR010W, strain ubp6, hits give low values 1.04 | locus YGL078C, strain dbp3, hits give low values 0.999 | locus YGL086W, strain mad1, hits give low values 0.993 | locus YGL167C, strain pmr1, hits give low values 1.02 | locus YGL173C, strain kem1, hits give low values 1.03 | locus YGL227W, strain vid30, hits give low values 1.02 | locus YGL240W, strain doc1, hits give low values 1.02 | locus YGL248W, strain PDE1, hits give low values 1.01 | locus YGL253W, strain hxk2, hits give low values 1.04 | [1] 1.01 | locus YGR135W, strain pre9, hits give low values 1 | [2] 1.02 | locus YGR252W, strain gcn5, hits give low values 0.955 | locus YHR013C, strain ard1, hits give low values 1.01 | locus YHR027C, strain rpn1, hits give low values 1.01 | locus YHR030C, strain SLT2, hits give low values 1.01 | locus YHR079C, strain IRE1 (second series), hits give low values 1 | locus YHR079C, strain IRE1, hits give low values 0.992 | locus YHR094C, strain hxt1, hits give low values 0.992 | locus YHR129C, strain ARP1, hits give low values 1.01 | locus YHR142W, strain chs7, hits give low values 1.03 | locus YHR200W, strain rpn10, hits give low values 1 | locus YIL066C, strain RNR3, hits give low values 1.02 | locus YIL073C, strain SPO22, hits give low values 1.01 | locus YIL125W, strain kgd1, hits give low values 0.991 | locus YIR030C, strain dcg1, hits give low values 0.99 | locus YJL092W, strain hpr5, hits give low values 1.02 | locus YJL095W, strain BCK1 (second series), hits give low values 1.01 | locus YJL095W, strain BCK1, hits give low values 1.02 and 1 | locus YJL115W, strain asf1, hits give low values 1.01 | locus YJL129C, strain trk1, hits give low values 1.02 | locus YJL134W, strain LCB3, hits give low values 1.01 | locus YJL154C, strain vps35, hits give low values 1.02 | locus YJL164C, strain tpk1, hits give low values 0.996 | locus YJL166W, strain qcr8, hits give low values 1.03 | locus YJL168C, strain set2, hits give low values 1 | locus YJL187C, strain SWE1 (second series), hits give low values 1.01 | locus YJR043C, strain POL32, hits give low values 1.03 | locus YJR066W, strain TOR1, hits give low values 0.96 | [3] 1.01 | locus YKL009W, strain mrt4, hits give low values 1.01 | locus YKL068W, hits give low values 0.987 | locus YKL085W, strain MDH1 (second series), hits give low values 1.01 | locus YKL085W, strain MDH1, hits give low values 1.01 | locus YKL160W, strain elf1, hits give low values 1 | locus YKL190W, strain CNB1, hits give low values 1.01 | locus YKR001C, strain vps1, hits give low values 0.981 | locus YKR026C, strain gcn3, hits give low values 1.01 | locus YKR091W, strain srl3, hits give low values 1.02 | locus YLL001W, strain dnm1, hits give low values 1.02 | locus YLL026W, hits give low values 1.02 | locus YLL041C, strain sdh2, hits give low values 1.02 | locus YLR027C, strain aat2, hits give low values 1.03 | locus YLR039C, strain RIC1, hits give low values 1.03 | locus YLR058C, strain SHM2, hits give low values 1.01 | locus YLR102C, strain apc9, hits give low values 0.997 | locus YLR113W, strain HOG1, hits give low values 0.978 | locus YLR221C, strain rsa3, hits give low values 1.02 | locus YLR258W, strain gsy2, hits give low values 1.02 | locus YLR262C, strain YPT6 (second series), hits give low values 1.03 | locus YLR262C, strain YPT6, hits give low values 1.05 | locus YLR268W, strain sec22, hits give low values 0.995 | locus YLR320W, strain mms22, hits give low values 1.04 | locus YLR330W, strain CHS5, hits give low values 1.01 | locus YLR342W, strain FKS1 (second series), hits give low values 1.02 | locus YLR342W, strain FKS1, hits give low values 1.02 | locus YLR357W, strain rsc2, hits give low values 1 | locus YLR370C, strain arc18, hits give low values 1.01 | locus YLR371W, strain rom2, hits give low values 0.989 | locus YLR384C, strain iki3, hits give low values 1.02 | locus YLR418C, strain cdc73, hits give low values 0.991 | locus YML016C, strain PPZ1, hits give low values 1.01 | locus YML032C, strain rad52, hits give low values 0.99 | locus YML120C, strain ndi1, hits give low values 1 | locus YML124C, strain tub3, hits give low values 1 | locus YMR058W, strain fet3, hits give low values 1.03 | locus YMR078C, strain ctf18, hits give low values 0.999 | locus YMR125W, strain sto1, hits give low values 0.983 | locus YMR129W, hits give low values 1.02 | locus YMR205C, strain PFK2, hits give low values 1.04 | locus YMR223W, strain ubp8, hits give low values 1.02 | locus YMR231W, strain pep5, hits give low values 1.01 | [4] 1.01 | [5] 0.97 | locus YNL067W, strain RPL9B, hits give low values 1.01 | locus YNL071W, strain lat1, hits give low values 1.02 | locus YNL183C, strain NPR1, hits give low values 0.96 | locus YNL209W, strain ssb2, hits give low values 1.04 | locus YNL233W, strain BNI4, hits give low values 0.992 | locus YNL248C, strain rpa49, hits give low values 0.941 | locus YNL250W, strain rad50, hits give low values 1 | locus YNL271C, strain bni1, hits give low values 0.99 | locus YNL298W, strain CLA4, hits give low values 1.02 | locus YNL307C, strain MCK1, hits give low values 0.995 | locus YNL322C, strain KRE1 (second series), hits give low values 1.01 | locus YNR049C, strain mso1, hits give low values 1.01 | locus YNR052C, strain pop2, hits give low values 0.992 | locus YOL006C, strain TOP1, hits give low values 0.998 | locus YOL012C, strain htz1 0.77 | locus YOL147C, strain pex11, hits give low values 1 | locus YOR001W, strain rrp6, hits give low values 1.04 | locus YOR061W, strain CKA2, hits give low values 1.01 | locus YOR069W, strain VPS5, hits give low values 1.01 | locus YOR070C, strain gyp1, hits give low values 1.03 | locus YOR080W, strain dia2, hits give low values 1.02 | locus YOR083W, strain WHI5, hits give low values 1.01 | locus YOR106W, strain vam3, hits give low values 0.994 | locus YOR136W, strain idh2, hits give low values 0.992 | locus YOR144C, strain elg1, hits give low values 0.997 | locus YOR184W, strain ser1, hits give low values 1.02 | locus YOR231W, strain MKK1, hits give low values 0.99 | locus YOR265W, strain rbl2, hits give low values 1.01 | locus YOR270C, strain vph1, hits give low values 1.07 | locus YOR290C, strain snf2, hits give low values 0.969 | locus YOR316C, strain cot1, hits give low values 1 | locus YPL051W, strain arl3, hits give low values 1 | locus YPL078C, strain atp4, hits give low values 0.984 | locus YPL106C, strain sse1, hits give low values 1.01 | locus YPL240C, strain hsp82, hits give low values 1.02 | locus YPL256C, strain CLN2, hits give low values 1 | locus YPR119W, strain clb2, hits give low values 1 | locus YPR141C, strain kar3, hits give low values 0.995 | locus YPR163C, strain tif3, hits give low values 1.02 | locus YPR167C, strain met16, hits give low values 1 | strain wtn01, hits give low values 0.986

CN1C2CCC1CC(OC(c1ccccc1)c1ccc(Cl)cc1)C2 (stereo not given)
inactive: [6] 1.01 | [7] 1 | locus YDR150W, strain NUM1, hits give low values 0.997 | [8] 0.958 | [9] 1.04 | [1] 1.02 | [4] 0.997 | [5] 0.994 | [10] 0.987 | [11] 1.04 | [12] 1.03 | [13] 1.05 | [14] 1.01 | locus YPL241C, strain CIN2, hits give low values 0.993
active: [2] 0.844

CN1C2CCC1CC(OC(=O)c1c[nH]c3ccccc13)C2 (stereo not given)
inactive: [6] 0.995 | [7] 1 | [8] 1.01 | [9] 0.994 | [1] 1.02 | [3] 1 | [4] 1 | [5] 1.01 | locus YNL128W, strain TEP1, hits give low values 0.995 | [10] 1.01 | [11] 1 | [12] 1.02 | [13] 0.985 | locus YNL322C, strain KRE1, hits give low values 1.03 | [14] 1.01 | locus YPL055C, strain LGE1, hits give low values 1.02
